# Laboratory results taken from the supplement of paper PMC5641865, “A screen for kinase inhibitors identifies antimicrobial imidazopyridine aminofurazans as specific inhibitors of the Listeria monocytogenes PASTA kinase PrkA” (The Journal of Biological Chemistry, 2017).
# ± gives the standard deviation of the averaged measurements.
# System: Listeria monocytogenes 10403S
# Test: growth inhibition relative to ceftriaxone-alone control; higher = stronger potentiation of ceftriaxone growth inhibition
# Conditions: 10 µM; ceftriaxone 1 ug/ml; 12 h
# 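Also: End-point A600 read in BHI broth at 37 °C with 2% DMSO, inhibition computed as (1 − OD with compound plus ceftriaxone ÷ OD with ceftriaxone only) × 100.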
row,Compound,growth inhibition [%]
1,CS(=O)(=O)CCNCc1ccc(-c2ccc3ncnc(Nc4ccc(OCc5cccc(C(F)(F)F)c5)cc4)c3c2)o1,-9.85 ± 16
2,Cc1cn(-c2cc(NC(=O)c3ccc(C)c(Nc4nccc(-c5cccnc5)n4)c3)cc(C(F)(F)F)c2)cn1 [Nilotinib (AMN-107)],46.8 ± 3.8
3,COc1cc2c(cc1Nc1nc(N3CCc4ccccc43)c3cc[nH]c3n1)N(C(=O)CN(C)C)CC2,7.28 ± 0.39
4,CN(C)Cc1cccc(N=C(c2ccccc2)c2c(O)[nH]c3cc(C(=O)N(C)C)ccc23)c1,26.5 ± 1.6
5,CC[C@H](Nc1ncnc2[nH]cnc12)c1nc2cccc(F)c2c(=O)n1-c1ccccc1,21.7 ± 23
6,CC(=O)NCC(=O)N1[C@@H]2CC[C@H]1c1ccc(Nc3ncc(C(F)(F)F)c(NC4CCC4)n3)cc12,52 ± 46
7,CCCNC(=O)Nc1ccc(Oc2ncnc3cc(OC)c(OC)cc23)cc1Cl,12.7 ± 1.9
8,CS(=O)(=O)CCNCc1cc(-c2cc3c(Nc4ccc(OCc5cccc(F)c5)c(Cl)c4)ncnc3s2)cs1,-10.8 ± 13
9,Nc1ncnc2occ(-c3ccc(NC(=O)Nc4cc(C(F)(F)F)ccc4F)cc3)c12,-0.902 ± 0.59
10,Cc1c2ccc(N(C)c3ccnc(Nc4cccc(S(N)(=O)=O)c4)n3)cc2nn1C,2.52 ± 4.2
11,O=C1NC(=O)C(c2ccc(Cl)cc2)=C1Nc1ccc(Cl)c(C(=O)O)c1,6.2 ± 5.4
12,Cc1cccc(-c2n[nH]cc2-c2ccc3ncccc3n2)n1,-9.12 ± 7.3
13,c1ccc(Cc2nc3ccc(Nc4ncnc5ccccc45)cc3[nH]2)cc1,-14.5 ± 19
14,Clc1ccc(-c2nn3ncccc3c2-c2ccnc(Nc3ccccc3)n2)cc1,-7.12 ± 3.8
15,COC(=O)c1sc(-n2cnc3cc(OC)c(OC)cc32)cc1OCc1ccccc1C(F)(F)F,0.599 ± 0.69
16,CCc1cccc(CC)c1/C=C/c1cncc(C(=O)NC)c1,14.6 ± 2.7
17,N#CC[C@H](C1CCCC1)n1cc(-c2ncnc3[nH]ccc23)cn1,10.6 ± 1.1
18,Cn1c(-c2nonc2N)nc2cnccc21,-5.76 ± 4.5
19,c1cnn2ncc(-c3ccnc(NCCCN4CCOCC4)n3)c2c1,-2.97 ± 0.54
20,Fc1ccc(-c2ncn(C3CCNCC3)c2-c2ccnc(Oc3ccc4c(c3)OCO4)n2)cc1,-3.86 ± 1.5
21,COC(=O)Nc1nc2cc(Oc3ccc(NC(=O)Nc4cccc(Br)c4)cc3)ccc2[nH]1,-0.0344 ± 20
22,COc1cccc(/C=N/Nc2ncnc3c2cnn3-c2cccc(OC)c2)c1,-3.29 ± 11
23,Cc1ccc2c(-c3ccnc(Nc4ccccc4)n3)c(-c3ccc(F)cc3)nn2n1,-6.27 ± 1.4
24,CC(C)(O)CC(=O)NCCn1ccc2ncnc(Nc3ccc(Oc4cccc(C(F)(F)F)c4)c(Cl)c3)c21,98.62 ± 0.75
